Assay results published in PubChem BioAssay AID2551 (National Center for Advancing Translational Sciences (NCATS), 2010).
The campaign covered roughly 310,000 compounds. About 17,000 (5.5%) were called active. Entries that show only a call come without a potency. Inconclusive results (about 11%) are left out. Calls follow the shape of the dose curve; as a rule, active = well fitted inhibition curve with a large enough effect; inconclusive = small, poorly fitted or top-dose-only effect, or effect the other way; inactive = no such curve, though single readings can be large or run the other way. This excerpt belongs to a sample that is enriched for actives.

Molecular target: Nuclear receptor ROR-gamma (Mus musculus) (UniProt P51450)
Sequence (P51450 whole entry, looked up): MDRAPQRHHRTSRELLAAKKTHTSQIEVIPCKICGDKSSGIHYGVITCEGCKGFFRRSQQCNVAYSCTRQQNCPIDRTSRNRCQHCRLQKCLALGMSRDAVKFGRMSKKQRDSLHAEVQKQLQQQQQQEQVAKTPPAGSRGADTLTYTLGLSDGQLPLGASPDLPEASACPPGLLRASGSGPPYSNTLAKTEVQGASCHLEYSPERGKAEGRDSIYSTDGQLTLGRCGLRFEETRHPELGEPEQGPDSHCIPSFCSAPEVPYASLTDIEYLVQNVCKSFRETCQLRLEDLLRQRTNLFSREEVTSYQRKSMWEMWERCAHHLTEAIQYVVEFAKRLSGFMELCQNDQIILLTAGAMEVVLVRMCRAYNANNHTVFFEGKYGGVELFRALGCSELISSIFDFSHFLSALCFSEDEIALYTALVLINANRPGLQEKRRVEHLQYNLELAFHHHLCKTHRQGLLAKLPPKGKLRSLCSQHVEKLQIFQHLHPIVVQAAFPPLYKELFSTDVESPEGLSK
Assay: qHTS for inhibitors of ROR gamma transcriptional activity; also: nearly all actives have a fitted effect of over 60% in size
Details: Drosophila S2 Gal4-RORgamma UAS-luciferase reporter, 20 h; series mostly up to 53.6 µM
Description: NIH Molecular Libraries Probe Production Network [MLPCN] NIH Chemical Genomics Center [NCGC] MLPCN Grant: R03 DA026211-01 Assay Provider: Dan Littman, New York University Assay Overview: The retinoic acid-related orphan receptor (ROR) gamma is a transcription factor that has a central role in the differentiation of Th17 cells, a subset of T helper cells that secrete the inflammatory cytokines IL-17, IL-17F, and IL-22. Th17 cells have been implicated in graft versus host disease, autoimmune disease and asthma. ROR gamma is induced in naive T helper cells in the presence of TGF-beta combined with IL-6, IL-21, or IL-23, and thereafter directs the expression of the Th17 lineage cytokines. To study the mechanism of action of ROR gamma, an insect cell-based assay was screened. This Drosophila Schneider cell line was stably transfected with two vectors: a gene expressing a fusion of the Gal4 DNA binding domain and ROR gamma transactivation domain under the control of the metallothionine promoter and a Photinus luciferase reporter regulated by the Gal4 binding site enhancer, UAS. […] Small molecule inhibitors of ROR gamma activity are detected by a decrease in luciferase reporter activity.
Assay Protocol Summary: For screening, 600 cells in 4 uL/well were dispensed into white solid 1536-well plates (Grenier) using a solenoid-based dispenser. Following transfer of 23 nL compound or DMSO vehicle by a pin tool, the plates were incubated 1 hr at ambient temperature, and 1 uL/well copper sulfate (700 uM final concentration) was added. The plates were centrifuged 15 s at 1000 RPM and incubated 20 hr at ambient temperature. After addition of 1.5 uL Photinus luciferase detection reagent, the plates were incubated 10 min at ambient temperature and then read by an ViewLux (Perkin Elmer) to detect luminescence. Keywords: NIH Roadmap, MLPCN, MLI, MLSMR, qHTS, NCGC, qHTS, nuclear hormone receptor, retinoic acid-related orphan receptor, ROR gamma
Potency is read from the fitted curve at half-maximal effect.

Compound	Potency
Cc1cccc(NC(=S)NC(=O)c2ccc(Br)o2)c1	2.82 µM (active)
CCOc1cc(/C=N/Nc2cc(C)nc3ccc(C)cc23)ccc1O	inactive
O=S1(=O)CCOC[C@H](CC2CCCCC2)N1Cc1ccc(F)cc1	inactive
Cc1cccc(N2CCN(C(=O)/C=C/c3ccco3)CC2)c1C	inactive
COC(=O)c1c(NC(=O)c2ccc(S(=O)(=O)N3CCOCC3)cc2)sc2c1CCN(C(C)C)C2	inactive
CCOC(=O)C1=C(C)c2ccccc2OC1(C)C(=O)OCC (stereo unspecified)	inactive
CCOC(=O)C1CCN(C(=O)COc2cccc3ccccc23)CC1	inactive
CCOc1ccccc1OCCCNCc1ccccc1	inactive
COc1ccc(CCNS(=O)(=O)c2ccc(F)cc2)cc1OC	inactive
CCC(CCC(C)C1CCC2C3CC=C4CC(O)CC[C@@]4(C)C3CC[C@@]12C)C(C)C (stereo partly specified)	inactive
Cc1c(C)c2ccc(OCC(=O)N3CCC(C(=O)O)CC3)c(C)c2oc1=O	inactive
COC(=O)CNC(=O)c1ccc(OC2CCN(C(=O)C3CC3)CC2)cc1	inactive
COc1ccc(-n2nnnc2SCC(=O)Nc2ccccc2)cc1	inactive
Cc1ccccc1NC(=O)N1CCCC1C(=O)NCc1ccccc1 (stereo unspecified)	inactive
O=[N+]([O-])c1ccc(N2CCSCC2)cc1O	inactive
O=C(NCc1ccccn1)C1CCN(S(=O)(=O)c2ccc(Br)cc2)CC1	inactive
O=C1NC(=O)C(c2ccc(Cl)cc2)N1 (stereo unspecified)	inactive
COC(=O)/C=C\C(=O)Nc1cccc([N+](=O)[O-])c1	3.16 µM (active)
COc1ccc(-c2cc(C(=O)N3CCN(c4ccc(F)cc4)CC3)no2)cc1	inactive
O=C(NCCc1c[nH]c2ccccc12)C1CCN(Cc2ccc(Br)cc2)CC1	inactive
CCn1cc(S(=O)(=O)c2cccc(C)c2)c(=O)c2cc(F)c(N3CCN(C)CC3)cc21	inactive
Cc1nc(Nc2ccccc2F)c2nnn(Cc3ccccc3Cl)c2n1	inactive

Compound	Potency
O=C(NC(=S)Nc1ccc(Cl)cc1Cl)C1CC1	5.01 µM (active)
O=C(Cc1c(Cl)cccc1Cl)NC1CC1	inactive
COCCNC(=O)COc1ccc(N(C)S(=O)(=O)c2ccc3ccccc3c2)cc1	inactive
C/C(=N\NC(=S)NCc1ccccc1)C1CCCCC1	0.224 µM (active)
CCn1c(SCC(=O)Nc2ccc(C)cc2)nc2nc3c(cc2c1=O)CCCC3	10 µM (active)
CC1CCC(NC(=O)CN(C)S(=O)(=O)c2ccc3c(c2)c(=O)n(C)c(=O)n3C)CC1 (stereo unspecified)	inactive
NS(=O)(=O)c1ccc(CNC(=O)c2cccc(Oc3ccccc3)c2)cc1	inactive
CCOc1ccc(NC(=S)N2CCC(NC(=O)c3ccccc3)CC2)cc1	inactive
CC(C)[C@H](NC(=O)N1CCn2c1nc1ccccc12)C(=O)NCc1ccc2c(c1)OCO2	inactive
COC(=O)c1cc(OC)c(OC)cc1NC(=O)CSc1ccc(C)cc1	inactive
O=C(OCc1ccc([N+](=O)[O-])cc1)C1CC(=O)N(Cc2ccccc2Cl)C1 (stereo unspecified)	inactive
CN(CC(=O)Nc1c(Cl)cccc1Cl)C(=O)c1ccncc1	inactive
O=C(Nc1ccc(F)cc1)C(=O)c1cn(CC(=O)N2CCOCC2)c2ccccc12	inactive
COc1ccc(/C=N/Nc2nc3ccccc3o2)cc1OC	inactive
COCc1ccc(C(=O)NC2CC(C)(C)Cc3c2cnn3-c2ccc(C)cc2)o1 (stereo unspecified)	inactive
Cc1cccc(NC(=S)NCCc2ccc(F)cc2)c1C	2 µM (active)
CCOC(=O)c1ccc(NC(=S)N2CCN(c3ccccn3)CC2)cc1	inactive
O=C(NCCNc1ccccc1[N+](=O)[O-])c1ccccc1F	inactive
Cc1n[nH]c(=O)n1-c1ccc(Oc2ccccc2)cc1	2.82 µM (active)
S=C(NCCC1=CCCCC1)Nc1ccccc1	1.78 µM (active)
Cc1ccc(/C=N/NC(=O)CSc2ccccn2)o1	inactive
O=C(c1cccc([N+](=O)[O-])c1)N1CCN(Cc2ccccc2)CC1	inactive

Compound	Potency
COc1cccc(CCNC(=O)c2cccc(NC(=O)C3=C(C)OCCS3)c2)c1	inactive
O=C1CCC(C(=O)N2CCC(O)(c3ccccc3)CC2)CN1CCc1ccccc1 (stereo unspecified)	inactive
CCOc1ccc(C(=O)Nc2ccc(CN3CCOCC3)cc2)cc1Cl	inactive
C=CCC1(C#N)C(=S)NC(C)=C(C(=O)OCC)C1c1ccccc1 (stereo unspecified)	10 µM (active)
Nc1ccc(C(=O)Nc2ccccc2N)cc1	inactive
CC1CC(=S)Nc2ccccc2N1Cc1ccccc1 (stereo unspecified)	1.41 µM (active)
COc1ccc(C(=O)NC2CCN(C(=O)Nc3ccc(F)cc3)CC2)cc1	inactive
CCOC(=O)N1CCN(CCC(=O)Nc2ccccc2)CC1	inactive
CN(C(=O)COC(=O)CNC(=O)C12CC3CC(CC(C3)C1)C2)c1ccccc1	inactive
COc1ccc(C2NC(=O)N(C)C(C)=C2[N+](=O)[O-])cc1 (stereo unspecified)	inactive
COc1ccc(-c2nn(-c3ccccc3)cc2/C=C\C(=O)Nc2ccc(C(=O)O)cc2)cc1	inactive
CCN1CCN(c2sc(S(C)(=O)=O)nc2S(=O)(=O)c2ccc(Cl)cc2)CC1	inactive
O=C(Nc1ccccc1N1CCCCC1)c1cccc(F)c1	inactive
CCN(CC)S(=O)(=O)c1ccc(N2CC(C(=O)NCc3cccnc3)CC2=O)cc1 (stereo unspecified)	inactive
Cc1ccn(CC(=O)N2N=C(C(F)F)CC2(O)C(F)F)n1 (stereo unspecified)	inactive
COc1ccc(CN2CCN(Cc3ccc(OC)c(OC)c3OC)CC2)cc1	inactive
Cn1c(=O)c2c(nc(NCCc3ccccc3)n2Cc2ccccc2)n(C)c1=O	11.2 µM (active)
O=c1c(-c2ccc(F)cc2)nc2cnc(N3CCNCC3)nc2n1Cc1cccs1	inactive
CC(=O)c1ccc(N2CCN(C(=O)CCc3ccccc3)CC2)cc1	inactive
Cc1[nH]c(C)c(S(=O)(=O)N2CCN(c3cccc(C(F)(F)F)c3)CC2)c1C(=O)N1CCCCC1	inactive
Cc1cc(=O)oc2cc(OC(C)C(=O)NCCc3ccc(S(N)(=O)=O)cc3)ccc12 (stereo unspecified)	inactive
O=C(Cc1ccccc1)NC(=S)Nc1ccc(N2CCCCC2)cc1	2.24 µM (active)
